The panel holds about 83,000 compounds, 20% with a hit somewhere; the sample as a whole holds those more often.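 Testing used 96-well plates and a 48-hour single-concentration exposure. Example: -40 means 40% of the starting cells died.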 Unmarked numbers belong to inactive results. The source made the active and inactive calls. The calls were made as follows: active = growth percent below 10; inactive = the rest.

We go through 13 compounds from PubChem BioAssay (NCI).

Among the test systems are HCT-15 colon; HT29 colon; SNB-75 CNS; SNB-19 CNS; U251 CNS; PC-3 prostate; SK-MEL-5 melanoma; UACC-62 melanoma; LOX IMVI melanoma; SK-MEL-28 melanoma.
Assay in all cases: NCI-60 one-dose screen, 48 h (100 = growth as untreated, 0 = no growth, -100 = all killed)
Common to all, as to details: 10 µM unless noted

As to `Cc1ccc(C2=C/C(=C/c3ccc(Br)cc3)C(=O)N2CCc2ccc(S(N)(=O)=O)cc2)cc1`, the growth in the assay with HCT-15 colon was 99.8%; with HT29 colon, 106%; in the assay on SNB-75 CNS it was 60.9%; in the assay with SNB-19 CNS it was 89.7%; in the assay with U251 CNS, 95.5%; in the assay with PC-3 prostate it was 88%. For the same compound, the growth in the assay on SK-MEL-5 melanoma was 94.7%; in the assay with UACC-62 melanoma, 78.7%; in the assay with LOX IMVI melanoma, 99.6%; in the assay with SK-MEL-28 melanoma, 104%.

`CCN(CCO)CCC(=O)c1ccc([N+](=O)[O-])cc1`: the growth in the assay with HCT-15 colon was 101%; in the assay with HT29 colon, 105%; with SNB-75 CNS, 93.2%; with SNB-19 CNS, 117%; with U251 CNS it was 98.1%; in the assay with PC-3 prostate, 103%. For the same compound, the growth with SK-MEL-5 melanoma was 100%; in the assay with UACC-62 melanoma it was 104%; with LOX IMVI melanoma, 98.5%; with SK-MEL-28 melanoma, 117%.

Regarding `O=c1cc(-c2ccccc2)oc2cc(OCc3cn(Cc4ccc(F)cc4)nn3)cc(O)c12`, the growth in the assay with HCT-15 colon was 94.4% [100 µM]; in the assay on HT29 colon it was 100% [100 µM]; in the assay on SNB-75 CNS, -65.9% [100 µM] (active); in the assay on SNB-19 CNS, -32.7% [100 µM] (active); in the assay with U251 CNS, -16.9% [100 µM] (active); with PC-3 prostate it was 76% [100 µM]. In addition, the growth was 84.5% [100 µM] with SK-MEL-5 melanoma, 53.2% [100 µM] in the assay on UACC-62 melanoma, 78.5% [100 µM] in the assay with LOX IMVI melanoma and 93.6% [100 µM] with SK-MEL-28 melanoma.

For `CCN(CC)c1ccc2cc(C(Nc3ccc(Br)c(C(F)(F)F)c3)c3nnnn3C(C)(C)C)c(=O)oc2c1` (stereo not given), the growth was 94.8% in the assay on HCT-15 colon; 85.9% in the assay with HT29 colon; 67.7% with SNB-75 CNS; 86.1% in the assay on SNB-19 CNS; 86.6% in the assay with U251 CNS; 79.7% in the assay on PC-3 prostate. In addition, the growth was 84.7% in the assay on SK-MEL-5 melanoma, 88.8% with UACC-62 melanoma, 98% in the assay on LOX IMVI melanoma and 104% with SK-MEL-28 melanoma.

As for `O=C(NCCO)c1cccnc1`, the growth was 113% in the assay on HCT-15 colon; 91.5% in the assay with HT29 colon; 92.9% with SNB-75 CNS; 101% in the assay with SNB-19 CNS; 92.7% in the assay on U251 CNS; 83.4% with PC-3 prostate. Moreover, the growth was 96% in the assay on SK-MEL-5 melanoma, 105% with UACC-62 melanoma, 95% with LOX IMVI melanoma and 106% with SK-MEL-28 melanoma.

On to `Cc1cccc([N+](=O)[O-])c1I`, for which the growth in the assay on HCT-15 colon was 113%; in the assay with HT29 colon, 106%; with SNB-75 CNS, 94.9%; in the assay on SNB-19 CNS it was 106%; in the assay on U251 CNS it was 93.8%; in the assay on PC-3 prostate, 85.5%. Moreover, the growth in the assay with SK-MEL-5 melanoma is 109%; with UACC-62 melanoma, 107%; with LOX IMVI melanoma, 101%; in the assay on SK-MEL-28 melanoma, 114%.

Turning to `Nc1cc(C(=O)O)[nH]c(=S)n1`, the growth in the assay on HCT-15 colon is 101%; in the assay with HT29 colon it was 101%; in the assay with SNB-75 CNS it was 91.4%; in the assay on SNB-19 CNS, 97.5%; with U251 CNS, 95%; in the assay on PC-3 prostate it was 99.8%. The growth with SK-MEL-5 melanoma was 98.8%; in the assay on UACC-62 melanoma it was 95.2%; in the assay with LOX IMVI melanoma it was 100%; with SK-MEL-28 melanoma it was 96.7%.

On to `O=C(Nc1ccc(Cl)c(C(F)(F)F)c1)Nc1ccc(-c2cccnc2)cc1N1CCC(CO)CC1`, for which the growth in the assay with HCT-15 colon is 14.8%; in the assay with HT29 colon it was 9.16% (active); with SNB-75 CNS, 85.4%; with SNB-19 CNS it was 29.1%; in the assay on U251 CNS, 21%; with PC-3 prostate, 12.4%. In addition, the growth in the assay with SK-MEL-5 melanoma was 11.3%; in the assay with UACC-62 melanoma it was 37%; in the assay with LOX IMVI melanoma it was 26.6%; in the assay on SK-MEL-28 melanoma it was 32.3%.

On to `CC1Cc2c(Cl)ncnc2N(C)c2ccccc21` (stereo not given), for which the growth is 12.6% in the assay with HCT-15 colon; -24.1% (active) in the assay with HT29 colon; 82.8% in the assay with SNB-75 CNS; 28.4% in the assay on SNB-19 CNS; 19.6% with U251 CNS; 16.3% with PC-3 prostate. Also, the growth in the assay with SK-MEL-5 melanoma was -75.1% (active); with UACC-62 melanoma it was 13.5%; in the assay on LOX IMVI melanoma it was -43.6% (active); in the assay with SK-MEL-28 melanoma it was 20.9%.

Turning to `COc1cc2c(cc1OCCCCCOc1ccc(-n3c(C)nc4ccccc4c3=O)cc1)N=C[C@@H]1CCCN1C2=O`, the growth is 9.39% (active) in the assay on HCT-15 colon; -1.24% (active) with HT29 colon; -80.9% (active) with SNB-75 CNS; 1.38% (active) in the assay with SNB-19 CNS; 3.85% (active) with U251 CNS; 4.39% (active) with PC-3 prostate. For the same compound, the growth with SK-MEL-5 melanoma is -79.6% (active); with UACC-62 melanoma, -74% (active); in the assay with LOX IMVI melanoma, -32.2% (active); in the assay with SK-MEL-28 melanoma it was -66.8% (active).

With `CCCCCN(CCCCC)CCCCCCCCN1CCCc2ccccc21`, the growth with HCT-15 colon is 89.7%; in the assay on HT29 colon, 25.6%; in the assay on SNB-75 CNS, 76.6%; in the assay on SNB-19 CNS, 102%; with U251 CNS it was 101%; in the assay with PC-3 prostate it was 79.5%. Further, the growth in the assay on SK-MEL-5 melanoma is 100%; in the assay with UACC-62 melanoma, 101%; with LOX IMVI melanoma it was 61.4%; with SK-MEL-28 melanoma it was 105%.

As for `O=C1Nc2ccccc2/C1=C/C(=O)c1ccc(N2CCOCC2)cc1`, the growth in the assay with HCT-15 colon is 93%; with HT29 colon, 83.4%; with SNB-75 CNS it was 90.5%; in the assay on SNB-19 CNS it was 93.9%; in the assay with U251 CNS, 81.9%; with PC-3 prostate, 84.6%. Besides, the growth is 101% in the assay with SK-MEL-5 melanoma, 83.2% with UACC-62 melanoma, 88.9% in the assay with LOX IMVI melanoma and 107% with SK-MEL-28 melanoma.

For the compound `Clc1ccc(N2CCN(CCCN3CCN(c4cccc(Cl)c4)CC3)CC2)cc1`, the growth was 40.2% in the assay on HCT-15 colon; 34.7% in the assay on HT29 colon; 52.3% with SNB-75 CNS; 63.3% in the assay on SNB-19 CNS; 55.2% with U251 CNS; 45.3% in the assay with PC-3 prostate. The growth in the assay on SK-MEL-5 melanoma was 1.8% (active); in the assay on UACC-62 melanoma it was 58.9%; in the assay with LOX IMVI melanoma, 48.4%; with SK-MEL-28 melanoma, 84.6%.
